The text below walks through data of PubChem BioAssay (Tox21).

Results filed as inconclusive are left out. Where a call stands in place of a potency, no number is given. Unmarked numbers belong to inactive results. Calls of active or inactive are those of the source. Calls follow the shape of the full dose curve.

The experiment deals with D(2) dopamine receptor (Homo sapiens) (UniProt P14416). The experiment is described as follows: Dopamine D2 receptor (DRD2) small molecule agonists, cell-based qHTS assay (AID 1963594). Also: nearly all actives have a fitted effect of over 35% in size. As to conditions: HEK293-DRD2 cAMP HTRF, agonist mode, 30 min; series mostly up to 92.4 µM; activation: at the top concentration. The method in brief: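 cAMP accumulation in DRD2-HEK293 cells measured by HTRF after 1 h detection; compounds added 10 min before NKH477 (200nM […]) forskolin-analogue stimulation, 30 min at room temperature, with Ro20-1724 present at 0.1 mM final.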
D(2) dopamine receptor (Homo sapiens), sequence (P14416 whole entry, looked up): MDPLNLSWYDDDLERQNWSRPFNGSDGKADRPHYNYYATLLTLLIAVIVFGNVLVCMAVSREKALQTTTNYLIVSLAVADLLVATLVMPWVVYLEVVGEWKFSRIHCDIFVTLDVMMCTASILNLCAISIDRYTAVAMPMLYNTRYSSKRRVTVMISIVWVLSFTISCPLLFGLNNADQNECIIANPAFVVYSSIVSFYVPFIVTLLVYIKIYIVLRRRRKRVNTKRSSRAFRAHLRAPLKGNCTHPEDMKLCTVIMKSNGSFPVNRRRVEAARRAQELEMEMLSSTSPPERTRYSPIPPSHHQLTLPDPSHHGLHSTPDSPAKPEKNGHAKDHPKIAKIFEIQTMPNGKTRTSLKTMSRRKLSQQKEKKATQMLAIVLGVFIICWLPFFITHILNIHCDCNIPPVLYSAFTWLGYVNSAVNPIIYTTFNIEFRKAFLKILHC
`O=C1CCCCCCCCCCC1`: the Potency entry is “inactive”. Still for that read-out and setting: for `CC(=O)[C@H]1CC[C@H]2[C@@H]3CC=C4C[C@@H](O)CC[C@]4(C)[C@H]3CC[C@]12C` the value was “inactive”; for `O=C1O[C@H](CO)[C@@H](O)[C@H](O)[C@H]1O`, “inactive”; for `Brc1nc2ccccc2s1`, “inactive”. Still for that read-out and setting: the entry for `Oc1ccc2ccccc2c1N=Nc1ccccc1` is “inactive”. Still for that read-out and setting: the entry for `Nc1cc([N+](=O)[O-])ccc1C(=O)O` is “inactive”; for `CCCCCCCCCCCCCC[N+](C)(C)Cc1ccccc1` it is “inactive”; for `CCCCCCCCOc1ccc(C(=O)c2ccccc2)c(O)c1` it is “inactive”. Take `Clc1ccc(Cl)c(Cl)c1Cl`: the Potency entry was “inactive”. Regarding `COc1ccc(C(Cl)=C(c2ccc(OC)cc2)c2ccc(OC)cc2)cc1`, the Potency result was “inactive”. Still for that read-out and setting: for `CCCCC1(COC(=O)CCC(=O)O)C(=O)N(c2ccccc2)N(c2ccccc2)C1=O` the value was “inactive”; for `CN(C)CCCN`, “inactive”. On the same count and under the same terms, the entry for `C=C(C)C(=O)O[C@H]1C[C@@H]2CC[C@@]1(C)C2(C)C` is “inactive”; for `C=CCOC(=O)c1ccccc1C(=O)OCC=C` it is “inactive”. Turning to `CC(=O)c1ccc(S(=O)(=O)NC(=O)NC2CCCCC2)cc1`, the Potency entry is “inactive”. The same measure, in the same setting: for `CCC(O)OC(O)CC` (stereo unspecified) the value was “inactive”; for `COCCOC(=O)c1ccccc1C(=O)OCCOC`, “inactive”. Still for that read-out and setting: for `CC(C)CC(=O)CC(C)CC(C)C` (stereo unspecified) the value was “inactive”. Regarding `O=c1n(CC2CO2)c(=O)n(CC2CO2)c(=O)n1CC1CO1` (stereo unspecified), the Potency entry was “inactive”. With `O=C(/C=C/C=C/c1ccc2c(c1)OCO2)N1CCCCC1`, the Potency result is “inactive”. As to `CCC[C@H](N[C@@H](C)C(=O)N1[C@H](C(=O)O)C[C@@H]2CCCC[C@@H]21)C(=O)OCC`, the Potency entry was “inactive”. In the case of `CCCOC(=O)NCCCN(C)C`, the Potency entry was “inactive”. On the same count and under the same terms, for `CCCCOC(=O)CC(CC(=O)OCCCC)(OC(C)=O)C(=O)OCCCC` the value was “inactive”; for `C=CC[N+](C)(C)CC=C`, “inactive”; for `CC(O)COCC(C)O` (stereo unspecified), “inactive”. Same read-out and setting: the entry for `CCCCC/C=C\C/C=C\CCCCCCCC(=O)OC` is “inactive”; for `Nc1ncnc2nc[nH]c12` it is “inactive”; for `Cc1ccc(N)c(S(=O)(=O)O)c1` it is “inactive”.

With `NCCOCCO`, the Potency entry was “inactive”. Same read-out and setting: for `CC(=O)Oc1ccc(C)cc1` the value was “inactive”. In the case of `C=C(C)C(=O)OCC(CC)(COC(=O)C(=C)C)COC(=O)C(=C)C`, the Potency entry is “inactive”. Consider `O=[N+]([O-])c1cccc(Cl)c1`, for which the “activation” value is -1.37%. For the compound `CCOCC(=O)O`, the Potency entry is “inactive”. On to `C=CCc1ccc(OC)c(OC)c1`, for which the Potency entry was “inactive”.

Consider `Clc1ccccn1`, for which the Potency result is “inactive”. Same read-out and setting: the entry for `Cc1cccc([N+](=O)[O-])c1C` is “inactive”.
